# Like-named read-outs stand apart in the source and are kept apart here.
# Experiments:
# Design in all cases: species or system human, MV4-11 + K-562 + COLO205 + SK-N-BE2 + OVCAR-8
# DYNC1LI1 = conditions: read-out: apparent Kd, compound concentrations: 100 nM and 1000 nM (sheet 'Samples'), n = 1
# GSK3A = conditions: read-out: apparent Kd, compound concentrations: 100 nM and 1000 nM (sheet 'Samples'), n = 1
# GSK3B = conditions: read-out: apparent Kd, compound concentrations: 100 nM and 1000 nM (sheet 'Samples'), n = 1
# IRAK4 = conditions: read-out: apparent Kd; compound concentrations: 100 nM and 1000 nM (sheet 'Samples'), CATDS: 6.7100435979899897E-2; n = 1
# MAP2K1 = conditions: read-out: apparent Kd; compound concentrations: 100 nM and 1000 nM (sheet 'Samples'), CATDS: 6.4942175038997504E-2; n = 1
# MAP3K2 = conditions: read-out: apparent Kd; compound concentrations: 100 nM and 1000 nM (sheet 'Samples'), CATDS: 7.9900498504471701E-2; n = 1
# STK3 = conditions: read-out: apparent Kd; compound concentrations: 100 nM and 1000 nM (sheet 'Samples'), CATDS: 7.3483496844903004E-2; n = 1
# STK4 = conditions: read-out: apparent Kd; compound concentrations: 100 nM and 1000 nM (sheet 'Samples'), CATDS: 6.4981472702296803E-2; n = 1
# TAOK1 = conditions: read-out: apparent Kd; compound concentrations: 100 nM and 1000 nM (sheet 'Samples'), CATDS: 0.10465573180823801; n = 1
# TAOK3 = conditions: read-out: apparent Kd; compound concentrations: 100 nM and 1000 nM (sheet 'Samples'), CATDS: 8.7598902274653806E-2; n = 1
# TNK2 = conditions: read-out: apparent Kd; compound concentrations: 100 nM and 1000 nM (sheet 'Samples'), CATDS: 8.6765119114313102E-2; n = 1
# TUBB6 = conditions: read-out: apparent Kd; compound concentrations: 100 nM and 1000 nM (sheet 'Samples'), CATDS: 7.2898721054062393E-2; n = 1
# WEE1 = conditions: read-out: apparent Kd; compound concentrations: 100 nM and 1000 nM (sheet 'Samples'), CATDS: 6.8522632580167595E-2; n = 1
# DYRK1A = conditions: read-out: apparent Kd, n = 1
# MAPK10 = conditions: read-out: apparent Kd; compound concentrations: 100 nM and 1000 nM (sheet 'Samples'), CATDS: 0.199019247687024; n = 1
# MAPK11 = conditions: read-out: apparent Kd, compound concentrations: 100 nM and 1000 nM (sheet 'Samples'), n = 1
# MAPK14 = conditions: read-out: apparent Kd, compound concentrations: 100 nM and 1000 nM (sheet 'Samples'), n = 1
# MAPK9 = conditions: read-out: apparent Kd; compound concentrations: 100 nM and 1000 nM (sheet 'Samples'), CATDS: 0.189062450586059; n = 1
# EGFR = conditions: read-out: apparent Kd; compound concentrations: 100 nM and 1000 nM (sheet 'Samples'), CATDS: 1; n = 1
# DJA1 = tested on: T1, DJA1; conditions: read-out: apparent Kd, compound concentrations: 100 nM and 1000 nM (sheet 'Samples'), n = 1
# T1 construct: gene DNAJA1
# PDXK = conditions: read-out: apparent Kd, compound concentrations: 100 nM and 1000 nM (sheet 'Samples'), n = 1
# PIK3CB = conditions: read-out: apparent Kd; compound concentrations: 100 nM and 1000 nM (sheet 'Samples'), CATDS: 0.79841434313068305; n = 1
# DDR1 = conditions: read-out: apparent Kd; compound concentrations: 100 nM and 1000 nM (sheet 'Samples'), CATDS: 0.199850350995284; n = 1
# MAPKAPK2 = conditions: read-out: apparent Kd; compound concentrations: 100 nM and 1000 nM (sheet 'Samples'), CATDS: 0.28488469813325601; n = 1
# MYLK3 = conditions: read-out: apparent Kd; compound concentrations: 100 nM and 1000 nM (sheet 'Samples'), CATDS: 9.6792260241437694E-2; n = 1
# PIK3CD = conditions: read-out: apparent Kd; compound concentrations: 100 nM and 1000 nM (sheet 'Samples'), CATDS: 0.44284718560289399; n = 1
# PRKCD = conditions: read-out: apparent Kd, compound concentrations: 100 nM and 1000 nM (sheet 'Samples'), n = 1
# PRKCQ = conditions: read-out: apparent Kd; compound concentrations: 100 nM and 1000 nM (sheet 'Samples'), CATDS: 0.104256233520078; n = 1
# PRKD1 = conditions: read-out: apparent Kd; compound concentrations:100 nM and 1000 nM (sheet 'Samples'); n = 1
# HSP90AA1 = conditions: read-out: apparent Kd; compound concentrations: 100 nM and 1000 nM (sheet 'Samples'), CATDS: 5.4644283651895102E-2; n = 1
# HSPE1 = conditions: read-out: apparent Kd; compound concentrations: 100 nM and 1000 nM (sheet 'Samples'), CATDS: 7.3409549069479094E-2; n = 1
# ICK = conditions: read-out: apparent Kd; compound concentrations: 100 nM and 1000 nM (sheet 'Samples'), CATDS: 5.6639320482966701E-2; n = 1
# PGK1 = conditions: read-out: apparent Kd; compound concentrations: 100 nM and 1000 nM (sheet 'Samples'), CATDS: 0.319923610407498; n = 1
# PKM = conditions: read-out: apparent Kd; compound concentrations: 100 nM and 1000 nM (sheet 'Samples'), CATDS: 5.66229333393235E-2; n = 1
# PRKCA = conditions: read-out: apparent Kd; compound concentrations: 100 nM and 1000 nM (sheet 'Samples'), CATDS: 8.5059417421235906E-2; n = 1
# PRKCB = conditions: read-out: apparent Kd; compound concentrations: 100 nM and 1000 nM (sheet 'Samples'), CATDS: 6.0874586242987201E-2; n = 1
# RPS6KA6 = conditions: read-out: apparent Kd; compound concentrations: 100 nM and 1000 nM (sheet 'Samples'), CATDS: 9.9145612858777904E-2; n = 1
# TESK1 = conditions: read-out: apparent Kd; compound concentrations: 100 nM and 1000 nM (sheet 'Samples'), CATDS: 5.61870576543727E-2; n = 1
# DDR2 = conditions: read-out: apparent Kd; compound concentrations: 100 nM and 1000 nM (sheet 'Samples'), CATDS: 0.27583033516959499; n = 1
# PIP4K2C = conditions: read-out: apparent Kd; compound concentrations: 100 nM and 1000 nM (sheet 'Samples'), CATDS: 0.290600345689909; n = 1
# RIPK2 = conditions: read-out: apparent Kd; compound concentrations: 100 nM and 1000 nM (sheet 'Samples'), CATDS: 0.517215300479827; n = 1
# NNT = conditions: read-out: apparent Kd; compound concentrations: 100 nM and 1000 nM (sheet 'Samples'), CATDS: 0.29413941723105502; n = 1
smiles,measurement,setting,value
COc1ccc2c(c1)C(c1ccccc1Cl)=Nc1c(n[nH]c1C)N2 [RO0281498-000],potency estimated from few doses,DYNC1LI1; CATDS: 8.5515201932316404E-2,1.21 µM
same,potency estimated from few doses,GSK3A; CATDS: 8.5763522680639803E-2,1.21 µM
same,potency estimated from few doses,GSK3B; CATDS: 7.6779937662019099E-2,1.5 µM
same,potency estimated from few doses,IRAK4,2.01 µM
same,potency estimated from few doses,MAP2K1,2.18 µM
same,potency estimated from few doses,MAP3K2,1.38 µM
same,potency estimated from few doses,STK3,1.64 µM
same,potency estimated from few doses,STK4,2.18 µM
same,potency estimated from few doses,TAOK1,0.858 µM
same,potency estimated from few doses,TAOK3,1.16 µM
same,potency estimated from few doses,TNK2,1.18 µM
same,potency estimated from few doses,TUBB6,1.67 µM
same,potency estimated from few doses,WEE1,1.92 µM
C[C@H](CS(C)(=O)=O)Nc1ncc2cc(Oc3ccc(F)cc3F)c(=O)n(C)c2n1 [RO5043312-000],potency estimated from few doses,"DYRK1A; compound concentrations: 100 nM and 1000 nM (sheet 'Samples'), CATDS: 0.12801866170396201",1.96 µM
same,potency estimated from few doses,MAPK10,0.398 µM
same,potency estimated from few doses,MAPK11; CATDS: 0.17455940008728901,0.583 µM
same,potency estimated from few doses,MAPK14; CATDS: 0.87257547022931203,0.0108 µM
same,potency estimated from few doses,MAPK9,0.46 µM
Fc1cccc(COc2ccc(Nc3ncnc4sc(-c5ccco5)cc34)cc2Cl)c1 [GSK969786A],potency estimated from few doses,EGFR,0.815 µM
Cc1c(Cn2c3ccccc3n3c(=O)cc(N4CCOCC4)nc23)cccc1C(F)(F)F [GSK2306394A],potency estimated from few doses,DJA1; CATDS: 0.30097601497631998,0.653 µM
same,potency estimated from few doses,PDXK; CATDS: 0.22598902737403401,1.92 µM
same,potency estimated from few doses,PIK3CB,0.0667 µM
Cc1ccc(NC(=O)c2ccnc(N3CCCC3)c2)cc1-c1ccc(C(=O)NCC2CC2)cc1 [GW769076X],potency estimated from few doses,DDR1,0.57 µM
same,potency estimated from few doses,MAPK11; CATDS: 0.201173372459408,0.559 µM
same,potency estimated from few doses,MAPK14; CATDS: 0.39757840601660499,0.14 µM
same,potency estimated from few doses,MAPKAPK2,0.25 µM
CCCN(CCS(C)(=O)=O)Cc1ccc(-c2ccc3ncnc(Nc4ccc(OCc5cccc(F)c5)c(Cl)c4)c3c2)o1.Cl [GW621823A],potency estimated from few doses,EGFR,0.643 µM
Cn1cc(C2=C(c3cn(C)c4ccc(N)cc34)C(=O)NC2=O)c2ccccc21 [RO0317365-000],potency estimated from few doses,DJA1; CATDS: 0.11913722870337901,1.12 µM
same,potency estimated from few doses,DYNC1LI1; CATDS: 9.8378875134037994E-2,1.88 µM
same,potency estimated from few doses,GSK3A; CATDS: 0.15388620061227101,0.637 µM
same,potency estimated from few doses,GSK3B; CATDS: 0.158803622599584,0.598 µM
same,potency estimated from few doses,MYLK3,1.97 µM
same,potency estimated from few doses,PIK3CD,0.113 µM
same,potency estimated from few doses,PRKCD; CATDS: 9.5557824797396607E-2,2.06 µM
same,potency estimated from few doses,PRKCQ,1.58 µM
O=c1[nH]cc(-c2ccc(N3CCOCC3)cc2)c2sc(-c3cn[nH]c3)cc12 [GSK2276055A],potency estimated from few doses,DYRK1A; compound concentrations:100 nM and 1000 nM (sheet 'Samples'),0.81 µM
same,potency estimated from few doses,PRKD1,0.936 µM
Cn1cc(C2=C(c3cn(CCN)c4ccccc34)C(=O)NC2=O)c2ccccc21 [RO0318045-000],potency estimated from few doses,DJA1; CATDS: 6.3500397257876304E-2,1.16 µM
same,potency estimated from few doses,GSK3A; CATDS: 0.123144126228622,0.269 µM
same,potency estimated from few doses,GSK3B; CATDS: 0.119624186553648,0.283 µM
same,potency estimated from few doses,HSP90AA1,1.91 µM
same,potency estimated from few doses,HSPE1,0.782 µM
same,potency estimated from few doses,ICK,1.67 µM
same,potency estimated from few doses,PGK1,0.0639 µM
same,potency estimated from few doses,PKM,1.68 µM
same,potency estimated from few doses,PRKCA,0.554 µM
same,potency estimated from few doses,PRKCB,1.32 µM
same,potency estimated from few doses,PRKCD; CATDS: 9.6711614393648698E-2,0.423 µM
same,potency estimated from few doses,RPS6KA6,0.403 µM
same,potency estimated from few doses,TESK1,1.72 µM
COc1cc2ncnc(Nc3ccc(OCc4ccccc4Br)c(Cl)c3)c2cc1OC.Cl [GI261590A],potency estimated from few doses,EGFR,2.23 µM
CNC(=O)c1cncc(/C=C/c2c(C)cccc2C)c1 [GW445012X],potency estimated from few doses,DDR2,2.06 µM
same,potency estimated from few doses,PIP4K2C,1.8 µM
same,potency estimated from few doses,RIPK2,0.587 µM
CC(C)c1[nH]nc2c1N=C(c1ccccc1Cl)c1cc([N+](=O)[O-])ccc1N2 [RO0274710-000],potency estimated from few doses,DJA1; CATDS: 0.40583373860109201,0.864 µM
same,potency estimated from few doses,NNT,1.64 µM
same,potency estimated from few doses,PDXK; CATDS: 0.31885839544215799,1.37 µM
